Hit rate of the full screen: of about 420,000 compounds, about 64,000 (15%) were called active. Roughly 27% stayed inconclusive and do not appear here. Calls follow the shape of the dose curve; as a rule, active = well fitted inhibition curve with a large enough effect; inconclusive = small, poorly fitted or top-dose-only effect; inactive = flat fitted curve, though single readings scatter. Not all results are given here. Entries that show only a call come without a potency.
experiment: qHTS for Inhibitors of human tyrosyl-DNA phosphodiesterase 1 (TDP1): qHTS in cells in absence of CPT; details: DT40 Tdp1-/- hTDP1 cells, no CPT, ATP luminescence, 48 h; activity change, negative = growth inhibition: at 46.2 µM (top of the series); also: nearly all actives have a fitted effect of over 55% in size
Method in brief: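 Seeded 400 DT40-hTDP1 cells/well (vehicle DMSO, no 20 nM CPT); pinned compounds; ≥48 hr at 37 °C; CellTiter-Glo luminescence as viability measure.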
Potency is read from the fitted curve at half-maximal effect.

Row | Compound | Potency | activity change, negative = growth inhibition
1 | COc1ccc(C(=O)NNc2cc(C)nc(NNC(=O)c3ccc(OC)cc3)n2)cc1 | inactive | 
2 | CCOc1ccc(N2CC(C(=O)NCCN3C(=O)S/C(=C\c4cccnc4)C3=O)CC2=O)cc1 (centres undefined) | inactive | 
3 | OC[C@@H]1CN(C2CCCC2)C[C@H](n2cnc3c(NC4CCC4)ncnc32)O1 | inactive | 
4 | OC[C@@H]1CN(Cc2ccc3c(c2)OCO3)C[C@H](n2cnc3c(NCc4ccco4)ncnc32)O1 | inactive | 
5 | CC(=O)Nc1ccc(OCCC[n+]2cccc(C(=O)[O-])c2)cc1 | inactive | 
6 | COc1cc(NS(=O)(=O)c2ccc(NC(=O)c3ccc([N+](=O)[O-])cc3)cc2)ncn1 | inactive | 
7 | CN(C)CCCN1C(=O)CSC1c1ccc([N+](=O)[O-])cc1 (centres undefined) | inactive | 
8 | Brc1ccc(-c2n(-c3ccccn3)c3ccccc3[n+]2-c2ccccn2)cc1 | 13 µM (active) | 
9 | COc1ccc(/C=N/N(C)C2=NS(=O)(=O)c3ccccc32)cc1OC | inactive | 
10 | COC(=O)C1=C(C)N(Cc2ccccc2)C(=NCCCOC(C)C)N[C@H]1c1ccccc1 | 10.3 µM (active) | 
11 | CCOc1ccc(/C(O)=C2/C(=O)C(=O)N(Cc3cccnc3)C2c2ccc(N(C)C)cc2)c(C)c1 (centres undefined) | inactive | 
12 | COc1ccc(/C=C/C(=O)OCC(=O)N2CCN(S(=O)(=O)c3ccc(C)cc3C)CC2)cc1OC | 20.6 µM (active) | 
13 | COc1cc(C(=S)N2CCOCC2)ccc1O | inactive | 
14 | FC(F)(F)c1cccc(-c2cn[nH]c2C2CCCN(Cc3cccn3-c3ccccn3)C2)c1 (centres undefined) | inactive | 
15 | Cc1cc(C)cc(C(=O)OCC(=O)NCCNC(=O)COC(=O)c2cc(C)cc(C)c2)c1 | inactive | 
16 | COc1cc(/C=N/NC(=O)CCc2n[nH]c(=O)[nH]c2=O)ccc1O | inactive | 
17 | O=C(NNC(=O)c1cc(S(=O)(=O)N2CCCCC2)ccc1Cl)c1ccccc1O | 20.6 µM (active) | 
18 | CC(=O)c1c(C)[nH]c(=S)c(C#N)c1-c1ccc(F)cc1 | inactive | 
19 | CCOC(=O)/C(=C\c1ccc([N+](=O)[O-])cc1)C(=O)c1cc(C(C)=O)c(Nc2ccccc2)s1 | 0.731 µM (active) | 
20 | C=CCn1c(SCC(=O)NCc2ccccc2)nnc1-c1cc(Br)ccc1O | inactive | 
21 | O=C1OCCN1C(=O)[C@H]1[C@H](c2ccccc2)C(c2ccc(F)cc2)=NN1c1ccccc1 | inactive | 
22 | Cc1cccc(NC(=O)Cc2ccc(Br)cc2)n1 | inactive | 
23 | Cc1ccc(C(=O)NCCNC(=O)c2cnccn2)cc1 | inactive | 

Row | Compound | Potency | activity change, negative = growth inhibition
24 | Cc1c(Cl)cccc1NC(=O)C1CCCN(c2ncnc3onc(C)c23)C1 (centres undefined) | 6.51 µM (active) | 
25 | O=C(Cn1[nH]c(=O)c2ccccc2c1=O)Nc1cccc(-c2nnc3n2CCCCC3)c1 | inactive | 
26 | O=C(Nc1ccc(Br)cn1)c1ccc([N+](=O)[O-])o1 | 5.17 µM (active) | 
27 | Cn1c(=O)c(CCc2ccccc2)nc2cnc(Nc3ccccc3)nc21 | inactive | 
28 | COc1ccc(/C(C)=N/NC(=O)c2ccc3nc[nH]c3c2)cc1 | inactive | 
29 | O=[N+]([O-])c1cccc(/C([O-])=C(/C(=S)Nc2ccccc2F)[n+]2ccccc2)c1 | inactive | 
30 | COc1ccc(C)cc1NC(=O)NCCCCc1ccccc1 | inactive | 
31 | COC(=O)[C@H]1[C@H]2C[C@H]3c4[nH]c5ccccc5c4CCN3C[C@@H]2CC[C@@H]1O | inactive | 
32 | CCNC(=O)N1c2ccccc2Sc2ccccc21 | inactive | 
33 | CC1(C)Cc2c(sc3nc4n(c(=N)c23)CCCCC4)CO1 | inactive | 
34 | CCCCC/C=C\CC1OC1CCCCCCCC(=O)O (centres undefined) |  | -12.2% [at 0.628 µM] (inactive)
35 | COc1ccccc1CNC(=O)CCCCn1c(=O)c2ccccc2n(CC(=O)Nc2cc(Cl)ccc2C)c1=O | 10.3 µM (active) | 
36 | O=S(=O)(c1cccc(C(F)(F)F)c1)N1CCN(c2cnccn2)CC1 | inactive | 
37 | COc1ccc(C(C(=O)NCC2CCCO2)N(C(=O)Cn2nnc3ccccc32)c2ccc(NC(C)=O)cc2)cc1OC (centres undefined) | inactive | 
38 | CCc1cc(Br)ccc1NC(=O)C1CCCO1 (centres undefined) | inactive | 
39 | C#CCOCCOCCOCCNc1nc(N2CCN(C(=O)[C@H](CCCCN)n3cc([C@@H](N)C(C)CC)nn3)CC2)nc(N2CCN(C(=O)[C@H](Cc3ccc(O)cc3)n3cc([C@@H](N)C(C)CC)nn3)CC2)n1 (some centres undefined) | inactive | 
40 | CC(=O)N[C@H]1[C@H]([C@H](O)[C@H](O)CO)OC(C(=O)O)=C[C@@H]1O | inactive | 
41 | CCOc1ccccc1NC(=O)Nc1cc(OC)ccc1OC | inactive | 
42 | CC(C)NC(=S)Nc1cccc2cnccc12 | inactive | 
43 | O=C(C1CCCN(S(=O)(=O)c2cccc3nonc23)C1)N1CCN(c2ccccc2F)CC1 (centres undefined) | 18.4 µM (active) | 
44 | Cc1cccc2cc(C#N)c(N3CCCC3)nc12 | inactive | 
45 | CCOC(=O)[C@H]1CCC[C@@H](NS(=O)(=O)c2ccc(NC(C)=O)cc2)C1 | inactive | 
46 | C=C1c2cc(CC)ccc2NC(=O)N1c1ccc(C)cc1 | inactive | 

Row | Compound | Potency | activity change, negative = growth inhibition
47 | CCCCCC(=O)Nc1ccc(-c2cn3cccnc3n2)cc1 | inactive | 
48 | CC(=O)c1ccc(-n2nnnc2SCC(=O)N2CCN(C(=O)c3ccco3)CC2)cc1 | inactive | 
49 | O=C(/C=C/c1cccc(F)c1)NC1CC1 | inactive | 
50 | O=C(NCCc1ccc(Cl)cc1)c1ccc2c(c1)N(Cc1ccc(F)cc1)C(=O)CS2 | 29.1 µM (active) | 
51 | CC12C(=O)N(c3ccccc3)C(=O)C1C(c1ccccc1)N1CCCN12 (centres undefined) | inactive | 
52 | C=CCN(CC=C)S(=O)(=O)c1ccc(C(=O)Nc2nc3c(s2)CCc2ccccc2-3)cc1 | 10.3 µM (active) | 
53 | Oc1cc2c(cc1O)CN(C(=S)NCCc1ccc(Cl)cc1)CCC2 | 8.91 µM (active) | 
54 | COc1cccc(OCc2cc(C(=O)N3CCN(C(=O)c4ccco4)CC3)no2)c1 | inactive | 
55 | COc1ccccc1P(=O)(c1ccccc1)c1ccccc1NC(C)=O (centres undefined) | inactive | 
56 | Cc1cc(C)cc(N(CC(=O)Nc2c(C)n(C)n(-c3ccccc3)c2=O)S(C)(=O)=O)c1 | inactive | 
57 | O=C(O)CSc1nccc2ccccc12 | inactive | 
58 | CCOC(=O)c1sc2nc(C)nc(SCC(N)=O)c2c1C | inactive | 
59 | c1n[nH]c(NCc2ccc3c(c2)OCO3)n1 | inactive | 
60 | COCCN1C=C2C(=O)C(C)(OC(=O)C3CCCC3)C(=O)C=C2C=C1c1ccsc1 (centres undefined) | inactive | 
61 | O=C(CNS(=O)(=O)c1cccc(C(F)(F)F)c1)Nc1ccccc1F | inactive | 
62 | O=C(O)CCCN1C(=O)C2C3c4ccccc4C(c4ccccc43)[C@@H]2C1=O (some centres undefined) | inactive | 
63 | COc1ccccc1N=C(C)C1=C(O)COC1=O | inactive | 
64 | COc1cccc(CCNC(=O)c2cccc(NC(=O)C3=C(C)OCCS3)c2)c1 | inactive | 
65 | CC/C(C)=N/Nc1nc2sc3c(c2c(=O)[nH]1)CC(C)(C)OC3 | inactive | 
66 | C[C@H](CO)N1C[C@H](C)[C@@H](CN(C)Cc2ccc3c(c2)OCO3)OCc2cnnn2CCCC1=O | inactive | 
67 | CN(C(=O)CC1C(=O)NCCN1Cc1ccc(F)cc1Cl)C1CCCCC1 (centres undefined) | inactive | 
68 | O=C(Nc1ccc(N2CCOCC2)cc1)c1ccc2c(c1)OCO2 | inactive | 
69 | O=C(NNS(=O)(=O)c1ccc(F)cc1)c1cnccn1 | inactive | 
